Experimental findings from PubChem BioAssay AID2546 (National Center for Advancing Translational Sciences (NCATS), 2010) are described below.

About 11,000 (3.5%) of roughly 310,000 compounds were called active. Where a call stands in place of a potency, no number is given. About 8% were inconclusive and are not listed. The call rests on the fitted dose curve; in most records, active means well fitted inhibition curve with a large enough effect; inconclusive means small, poorly fitted or top-dose-only effect, or effect the other way; inactive means flat fitted curve, though single readings scatter. For the sample, actives were picked, then their nearest neighbours and some compounds at random.
Potency means the concentration at half of the fitted maximal effect.

The nature of the assay: VP16 counterscreen qHTS for inhibitors of ROR gamma transcriptional activity.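 Further: Gal4-VP16 expression switched on by copper sulfate through the metallothionein promoter; nearly all actives have a fitted effect of over 50% in size.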 To be noted: Drosophila S2 Gal4-VP16 UAS-luciferase, luminescence, 20 h; series mostly up to 53.6 µM. For orientation: A counterscreen serves to expose hits that act by an unwanted route or on another target.
On to `COc1cccc(NC(=O)CN(C)C(=O)Cc2ccc(Cl)cc2Cl)c1`, for which the Potency entry is “inactive”. To `CN(C)S(=O)(=O)c1cccc(NC(=O)Cc2ccsc2)c1` belongs “inactive”; to `Fc1cc(F)c2nc(Nc3nc4c(F)cccc4s3)sc2c1`, 7.08 µM (active); to `COc1cc(NC(=O)Nc2ccc(C)cc2)cc([N+](=O)[O-])c1`, “inactive”. `Cc1cc(C(=O)NNC(=S)Nc2ccccc2C)cs1`: the Potency result is “inactive”. In the case of `Cc1ccccc1C(=O)NC(=S)Nc1ccc(N2CCN(C(=O)c3ccccc3)CC2)cc1` it was 5.62 µM (active); in that of `COc1ccc(CCNc2nc(-c3cccc(NC(C)=O)c3)cs2)cc1OC`, “inactive”. In the case of `Cc1cccc(NC(=S)NC(=O)c2ccc(Br)o2)c1` it was “inactive”; in that of `CCC(C)c1ccc(NC(=S)NCc2ccccn2)cc1` (centres undefined), 8.91 µM (active). To `COC(=O)c1ccc(CNC(=O)c2ccc3oc(C(C)C)nc3c2)cc1` belongs “inactive”; to `CC/C(=N\NC(=S)NC(C)C)c1ccc(OC(F)F)cc1`, “inactive”. As for `NS(=O)(=O)c1ccc2nc(NC(=O)CS(=O)(=O)c3ccc(F)cc3)sc2c1`, the Potency result was “inactive”. In the case of `COC(=O)/C=C\C(=O)Nc1cccc([N+](=O)[O-])c1` it was 1.26 µM (active); in that of `Cc1ccccc1CN1CCNC(=O)C1CC(=O)NCCC1=CCCCC1` (centres undefined), “inactive”. Consider `CCn1cc(C(=O)NCCC(=O)NCCO)c(=O)c2cc3c(cc21)OCO3`, for which the Potency entry was “inactive”. In the case of `CN(C)c1ccc(-n2cccc2/C=C2/SC(=Nc3ccc(F)cc3)NC2=O)cc1` it was “inactive”; in that of `COc1cc(NC(=O)C2=CC(c3ccc(C)cc3)=NS(=O)(=O)N2C)cc(OC)c1OC`, “inactive”. On to `Cc1oc(-c2ccccc2F)nc1CS(=O)CC(=O)NCCN1CCCCC1C` (centres undefined), for which the Potency entry was “inactive”. In the case of `Cc1csc(NC(=O)NC2(C(F)(F)F)Oc3ccccc3O2)n1` it was “inactive”. Regarding `COc1ccc(C2(O)C(=O)Nc3ccccc32)cc1` (centres undefined), the Potency result is “inactive”. To `COc1cccc(Cn2c(=O)cnc3cncnc32)c1` belongs “inactive”; to `O=S(=O)(c1cccc(Cn2nnc(-c3ccc(F)cc3)n2)c1)N1CCOCC1`, 11.2 µM (active). In the case of `CCCC(C)c1nnc(NC(=O)C2CC(=O)N(c3ccc(OCC)cc3)C2)s1` (centres undefined) it was “inactive”; in that of `COc1ccc(-n2c(-c3ccc(OC)c(OC)c3)n[nH]c2=S)cc1`, “inactive”.

As for `CSCCC(NS(=O)(=O)c1ccccc1F)C(=O)N1CC=C(c2ccccc2)CC1` (centres undefined), the Potency result was “inactive”. To `S=C(NCCCc1ccccc1)Nc1ccc(Br)cc1` belongs 10 µM (active); to `Cc1ccc(C)c(N2CCN(C(=O)CCCn3c(=O)c4cccn4c4cccnc43)CC2)c1`, “inactive”; to `O=c1[nH]cnc2c1c(-c1ccccc1)cn2-c1ccc(F)cc1`, “inactive”. To `CC(C)c1ccc(NC(=O)NC2CCCCC2)cc1` belongs “inactive”.
